Common to all, as to design: scale not given: direction of the effect not stated beside the values
Test [1] concerns the target Protein translocase subunit SecA (Escherichia coli (strain K12)) (UniProt P10408). In words: Assay to Identify E. coli SecA ATPase Inhibitors. In kind it is functional. The settings on record: 30 µM.
For test [2], the target named is T1, Ubiquitin-activating enzyme e1, putative (Leishmania donovani (strain BPK282A1)) (UniProt E9BSI1).
T1 sequence (whole entry): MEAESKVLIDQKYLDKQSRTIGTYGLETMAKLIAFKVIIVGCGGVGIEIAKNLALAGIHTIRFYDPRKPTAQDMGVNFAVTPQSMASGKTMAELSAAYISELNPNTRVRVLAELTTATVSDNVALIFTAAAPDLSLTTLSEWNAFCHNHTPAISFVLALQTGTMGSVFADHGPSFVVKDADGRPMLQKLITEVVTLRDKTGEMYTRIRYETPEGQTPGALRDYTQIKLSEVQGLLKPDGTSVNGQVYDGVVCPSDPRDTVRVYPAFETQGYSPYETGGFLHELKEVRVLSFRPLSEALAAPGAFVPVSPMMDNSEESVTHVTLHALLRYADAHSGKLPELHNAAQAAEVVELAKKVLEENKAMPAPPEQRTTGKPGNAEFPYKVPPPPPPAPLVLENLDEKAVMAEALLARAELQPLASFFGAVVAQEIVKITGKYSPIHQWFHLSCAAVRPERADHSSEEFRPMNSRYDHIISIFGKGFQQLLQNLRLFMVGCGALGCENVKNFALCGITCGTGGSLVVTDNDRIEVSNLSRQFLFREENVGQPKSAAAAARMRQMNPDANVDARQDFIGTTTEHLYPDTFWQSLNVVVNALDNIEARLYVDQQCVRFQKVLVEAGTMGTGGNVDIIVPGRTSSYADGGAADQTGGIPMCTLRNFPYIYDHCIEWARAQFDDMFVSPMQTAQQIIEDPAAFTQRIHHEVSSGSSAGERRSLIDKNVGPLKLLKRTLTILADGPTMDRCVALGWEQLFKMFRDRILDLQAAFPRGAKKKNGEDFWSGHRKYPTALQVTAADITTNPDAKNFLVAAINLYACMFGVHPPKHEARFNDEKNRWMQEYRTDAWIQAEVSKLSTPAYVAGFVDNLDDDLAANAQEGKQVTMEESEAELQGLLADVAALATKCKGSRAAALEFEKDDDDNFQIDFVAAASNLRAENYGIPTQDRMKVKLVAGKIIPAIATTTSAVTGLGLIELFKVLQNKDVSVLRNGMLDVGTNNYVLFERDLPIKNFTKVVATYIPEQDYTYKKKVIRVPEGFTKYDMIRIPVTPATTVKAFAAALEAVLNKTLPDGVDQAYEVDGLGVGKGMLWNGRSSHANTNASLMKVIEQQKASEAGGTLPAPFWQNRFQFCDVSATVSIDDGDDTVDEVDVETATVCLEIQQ
In words: Leishmania donovani Ubiquitin Activating Enzyme (LdE1). In kind it is functional. Conditions: 30 µM.

The target in test [3] is AMP-activated protein kinase, AMPK (Homo sapiens) (UniProt P54646+O43741+P54619+Q9UGJ0+Q9Y478+Q13131+Q9UGI9). In words: AMP-dependent Kinase enzyme assay. An in vitro enzyme assay that detects ADP turnover that is directly proportional to AMPK activity. This uses naive AMPK that is activated during the assay with MK-8722. In kind it is functional. Conditions: 30 µM.
The target in test [4] is Sialic acid-binding Ig-like lectin 9 (Homo sapiens) (UniProt Q9Y336). The experiment in a line: Hs-Siglec9 ALPHAscreen SOP 20170721. Conditions: 10 µM. (In general: Bead proximity is the source of the signal in Alpha formats.)
Chain of Sialic acid-binding Ig-like lectin 9 (Homo sapiens) (Q9Y336 whole entry): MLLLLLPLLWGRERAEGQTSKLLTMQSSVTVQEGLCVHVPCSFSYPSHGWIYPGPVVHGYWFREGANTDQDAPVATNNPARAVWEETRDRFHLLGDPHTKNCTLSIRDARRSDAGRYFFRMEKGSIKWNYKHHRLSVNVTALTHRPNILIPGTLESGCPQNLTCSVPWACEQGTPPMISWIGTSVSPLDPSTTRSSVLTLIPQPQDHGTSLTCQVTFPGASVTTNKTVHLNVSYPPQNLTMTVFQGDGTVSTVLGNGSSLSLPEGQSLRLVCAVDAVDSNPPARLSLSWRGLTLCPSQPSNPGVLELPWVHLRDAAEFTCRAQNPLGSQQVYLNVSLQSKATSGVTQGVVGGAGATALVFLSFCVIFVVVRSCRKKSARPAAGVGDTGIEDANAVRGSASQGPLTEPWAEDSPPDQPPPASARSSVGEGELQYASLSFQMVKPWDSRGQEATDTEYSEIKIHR
The test system of a further test is Trypanosoma cruzi. In words: Trypanosoma cruzi phosphomannomutase and mannose-1-phosphate guanylyltransferase assay. The settings on record: 10 µM. In kind it is functional.
Test [5] concerns the target T2, Arginase-2, mitochondrial (Homo sapiens) (UniProt P78540).
T2 sequence (whole entry): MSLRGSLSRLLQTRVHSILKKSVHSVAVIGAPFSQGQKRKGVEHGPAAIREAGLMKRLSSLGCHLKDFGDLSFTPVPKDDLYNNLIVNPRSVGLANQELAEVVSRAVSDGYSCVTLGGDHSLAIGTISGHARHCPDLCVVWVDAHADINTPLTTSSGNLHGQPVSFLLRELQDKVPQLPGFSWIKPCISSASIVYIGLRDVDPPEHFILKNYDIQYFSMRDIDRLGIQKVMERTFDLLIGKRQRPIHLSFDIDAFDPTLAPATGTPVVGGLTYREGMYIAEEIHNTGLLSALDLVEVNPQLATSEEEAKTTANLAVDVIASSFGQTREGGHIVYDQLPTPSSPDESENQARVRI
The experiment in a line: in vitro enzyme assay to detect the production of urea directly proportional to the activity of Arginase II. Also: in the data most compounds retested in dose-response had high values. The format is functional. Conditions: 33.3 µM.

In test [6] the target is T3, Proteasome subunit beta (Trypanosoma cruzi) (UniProt O96673).
T3 sequence (whole entry): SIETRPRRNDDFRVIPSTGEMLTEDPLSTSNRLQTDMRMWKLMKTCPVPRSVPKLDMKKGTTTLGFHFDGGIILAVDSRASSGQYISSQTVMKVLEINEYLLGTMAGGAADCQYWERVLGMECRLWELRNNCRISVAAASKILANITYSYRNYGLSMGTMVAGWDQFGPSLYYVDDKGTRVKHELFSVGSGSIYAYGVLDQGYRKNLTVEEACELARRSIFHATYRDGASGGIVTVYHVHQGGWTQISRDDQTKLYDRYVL
In words: Trypanosoma cruzi proteasome chymotrypsin-like activity (TcProtChymo) assay. Also: in the data most compounds retested in dose-response had high values. In kind it is functional. The settings on record: 9.37 µM.

The species named for the next test is Homo sapiens. The experiment in a line: To identify inhibition of the IFN signalling (Jak-Stat) pathway via expression of an eGFP reporter gene under the control of an IFN-stimulated response element (ISRE) containing MxA promoter. The settings on record: 30 µM. The format is functional.
Test [7] deals with T4, Tyrosyl-tRNA synthetase, putative (Trypanosoma cruzi (strain CL Brener)) (UniProt Q4DSP6).
T4 sequence (whole entry): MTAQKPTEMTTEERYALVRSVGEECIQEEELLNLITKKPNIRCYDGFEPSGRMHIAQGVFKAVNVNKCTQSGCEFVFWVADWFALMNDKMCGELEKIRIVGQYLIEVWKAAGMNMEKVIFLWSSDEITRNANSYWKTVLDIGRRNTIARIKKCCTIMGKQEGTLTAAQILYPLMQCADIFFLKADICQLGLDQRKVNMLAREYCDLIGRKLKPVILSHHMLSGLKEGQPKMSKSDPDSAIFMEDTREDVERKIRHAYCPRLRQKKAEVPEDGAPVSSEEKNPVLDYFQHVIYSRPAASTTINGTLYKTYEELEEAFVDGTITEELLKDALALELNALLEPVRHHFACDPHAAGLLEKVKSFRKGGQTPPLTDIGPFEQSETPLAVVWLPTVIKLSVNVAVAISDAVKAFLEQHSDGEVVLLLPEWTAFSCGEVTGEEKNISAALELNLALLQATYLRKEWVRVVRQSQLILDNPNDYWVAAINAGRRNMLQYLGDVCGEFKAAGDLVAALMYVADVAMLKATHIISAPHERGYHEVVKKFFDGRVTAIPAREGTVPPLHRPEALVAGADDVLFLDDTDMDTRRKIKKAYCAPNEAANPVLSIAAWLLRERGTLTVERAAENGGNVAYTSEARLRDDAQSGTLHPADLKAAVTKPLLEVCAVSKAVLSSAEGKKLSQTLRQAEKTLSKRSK
The experiment in a line: Trypanosoma cruzi tyrosyl tRNA synthetase (TcYRS) _High Tyrosine SOP. Also: in the data most compounds retested in dose-response had high values. The format is functional. Conditions: 30 µM.

In test [8] the target is T4, Tyrosyl-tRNA synthetase, putative (Trypanosoma cruzi (strain CL Brener)). In words: Trypanosoma cruzi tyrosyl tRNA synthetase (TcYRS) SOP. The format is functional. The settings on record: 30 µM.
Test [9] addresses Chromo domain-containing protein 1 (Saccharomyces cerevisiae (strain ATCC 204508 / S288c) (Baker's yeast)) (UniProt P32657). The experiment in a line: ScCHD-1 Enzyme Inhibition Assay. Also: in the data most compounds retested in dose-response had high values. The format is functional. The settings on record: 30 µM.

For some of these results: Potency and affinity values are given separately.

Chain of Protein translocase subunit SecA (Escherichia coli (strain K12)) (P10408 whole entry): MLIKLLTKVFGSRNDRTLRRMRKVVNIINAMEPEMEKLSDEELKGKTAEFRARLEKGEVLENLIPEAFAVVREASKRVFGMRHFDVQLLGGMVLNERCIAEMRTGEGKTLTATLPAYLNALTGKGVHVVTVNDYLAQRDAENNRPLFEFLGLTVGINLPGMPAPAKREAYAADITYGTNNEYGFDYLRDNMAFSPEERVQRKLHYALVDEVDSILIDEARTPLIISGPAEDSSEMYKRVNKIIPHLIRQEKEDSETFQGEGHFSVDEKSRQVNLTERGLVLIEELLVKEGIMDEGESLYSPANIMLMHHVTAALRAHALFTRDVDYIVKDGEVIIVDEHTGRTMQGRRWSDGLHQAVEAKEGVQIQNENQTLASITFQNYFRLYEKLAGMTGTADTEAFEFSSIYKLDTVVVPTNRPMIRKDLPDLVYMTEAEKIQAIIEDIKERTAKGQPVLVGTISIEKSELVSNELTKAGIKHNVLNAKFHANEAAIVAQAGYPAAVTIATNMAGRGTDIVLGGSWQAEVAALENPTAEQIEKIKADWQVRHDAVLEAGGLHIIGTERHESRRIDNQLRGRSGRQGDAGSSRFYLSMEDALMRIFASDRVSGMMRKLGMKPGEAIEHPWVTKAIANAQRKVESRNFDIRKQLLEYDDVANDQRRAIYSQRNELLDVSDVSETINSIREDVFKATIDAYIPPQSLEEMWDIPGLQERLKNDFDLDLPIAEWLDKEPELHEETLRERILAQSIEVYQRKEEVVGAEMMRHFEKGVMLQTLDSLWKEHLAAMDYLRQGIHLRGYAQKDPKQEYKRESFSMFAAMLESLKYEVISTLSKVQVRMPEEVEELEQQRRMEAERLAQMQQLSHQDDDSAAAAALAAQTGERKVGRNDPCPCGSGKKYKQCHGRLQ
Chain of Chromo domain-containing protein 1 (Saccharomyces cerevisiae (strain ATCC 204508 / S288c) (Baker's yeast)) (P32657 whole entry, the tested form may be a part): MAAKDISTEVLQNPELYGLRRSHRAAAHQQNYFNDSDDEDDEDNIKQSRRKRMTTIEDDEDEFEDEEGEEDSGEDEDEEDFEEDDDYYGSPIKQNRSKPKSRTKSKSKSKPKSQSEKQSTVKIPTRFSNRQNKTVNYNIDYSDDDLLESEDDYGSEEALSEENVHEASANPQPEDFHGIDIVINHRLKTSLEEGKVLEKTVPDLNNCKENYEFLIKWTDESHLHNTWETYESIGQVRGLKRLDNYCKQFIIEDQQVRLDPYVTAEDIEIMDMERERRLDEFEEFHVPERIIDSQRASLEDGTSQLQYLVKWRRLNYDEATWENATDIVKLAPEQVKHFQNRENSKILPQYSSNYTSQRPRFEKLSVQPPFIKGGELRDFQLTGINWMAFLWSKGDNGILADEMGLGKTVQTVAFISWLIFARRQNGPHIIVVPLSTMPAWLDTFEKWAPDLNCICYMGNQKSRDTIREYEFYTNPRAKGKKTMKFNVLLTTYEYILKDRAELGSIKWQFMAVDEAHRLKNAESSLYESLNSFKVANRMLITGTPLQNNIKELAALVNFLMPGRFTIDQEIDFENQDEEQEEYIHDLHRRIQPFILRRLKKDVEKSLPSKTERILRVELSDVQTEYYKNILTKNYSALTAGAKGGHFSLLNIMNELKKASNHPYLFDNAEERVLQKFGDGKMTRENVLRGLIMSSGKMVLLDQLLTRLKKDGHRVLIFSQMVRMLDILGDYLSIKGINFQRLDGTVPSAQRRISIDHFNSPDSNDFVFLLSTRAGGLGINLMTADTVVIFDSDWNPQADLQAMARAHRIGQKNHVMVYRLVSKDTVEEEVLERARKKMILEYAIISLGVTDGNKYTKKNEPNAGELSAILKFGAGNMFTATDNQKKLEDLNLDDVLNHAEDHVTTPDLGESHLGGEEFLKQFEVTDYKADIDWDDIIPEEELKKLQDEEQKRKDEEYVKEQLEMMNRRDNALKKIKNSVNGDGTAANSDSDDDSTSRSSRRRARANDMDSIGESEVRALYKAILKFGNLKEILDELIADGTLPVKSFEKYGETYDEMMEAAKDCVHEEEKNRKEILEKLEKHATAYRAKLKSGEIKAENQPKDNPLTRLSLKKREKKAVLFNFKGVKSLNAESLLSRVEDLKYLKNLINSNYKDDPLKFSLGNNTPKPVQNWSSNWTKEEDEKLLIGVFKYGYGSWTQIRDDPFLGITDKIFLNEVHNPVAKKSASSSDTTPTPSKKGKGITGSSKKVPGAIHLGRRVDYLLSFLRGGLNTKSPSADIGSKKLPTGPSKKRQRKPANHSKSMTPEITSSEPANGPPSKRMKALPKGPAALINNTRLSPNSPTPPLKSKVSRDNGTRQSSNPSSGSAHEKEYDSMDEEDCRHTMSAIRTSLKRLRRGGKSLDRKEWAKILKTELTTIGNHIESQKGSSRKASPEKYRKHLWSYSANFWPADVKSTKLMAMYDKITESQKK

Turning to `CC(C)c1ccc(-c2nnn(CCNS(C)(=O)=O)n2)cc1`, the Percent Effect in [1] was -4.75%; in test [2], 2.74%; in [3], 0.921%; in test [4], 2.29%; with Trypanosoma cruzi it was 4.96%; in [5], -2%. The Percent Effect in test [6] was 4.71%; in the test listed under Homo sapiens, -14%; in test [7], -4.17%; in [8], 8.64%; in test [9] it was -0.501%.

Turning to `Cc1nc(C2CCCN(C(=O)c3ccco3)C2)no1` (stereo unspecified), the Percent Effect in test [1] was -7.21%; in test [2], 1.27%; in [3], 1.16%; in test [4], -2.53%; in the test on Trypanosoma cruzi, -0.308%; in test [5], -0.645%. Further, the Percent Effect in [6] was 1.37%; in the test filed under Homo sapiens it was 16%; in [7], 1.04%; in test [8], -7.59%; in [9], -4.36%.

In the case of `COC(=O)c1ccc(S(=O)(=O)NCc2cccnc2N(C)C)cc1`, the Percent Effect in [1] is -2.49%; in test [2], 17.7%; in test [3], 0.13%; in test [4], -11%; with Trypanosoma cruzi, -8.59%; in test [5] it was -4.18%. In addition, the Percent Effect was 4.67% in test [6]; 66.2% in the test listed under Homo sapiens; -16.3% in [7]; 16.5% in test [8]; -6.7% in test [9].

Turning to `CC(C)(C)c1noc(CN2CCCN(Cc3cccs3)CC2)n1`, the Percent Effect in [1] was -4.7%; in test [2] it was 10.4%; in [3] it was 2.92%; in [4], -6.09%; in the test with Trypanosoma cruzi, -3.75%; in [5], 0.356%. Further, the Percent Effect is 1.69% in [6]; 30% in the test filed under Homo sapiens; 6.8% in test [7]; 12.2% in test [8]; -5.35% in test [9].

`CCc1n[nH]c(C2CN(CC(=O)NCCc3ccsc3)CCO2)n1` (stereo unspecified): the Percent Effect in [1] is -2.71%; in test [2], 5.48%; in test [3] it was -4.4%; in test [4], 11.2%; in the test with Trypanosoma cruzi, 5.09%; in test [5] it was 4.09%. The Percent Effect was 1.42% in test [6]; 4.97% in the test listed under Homo sapiens; 1.07% in test [7]; 5% in test [8]; -5.13% in test [9].

For `CNc1cc(C)nc(C2CN(Cc3ccc(C)nc3)CCO2)c1` (stereo unspecified), the Percent Effect in test [1] is -2.49%; in [2] it was 4.05%; in [3] it was 9.63%; in test [4] it was -3.85%; in the test with Trypanosoma cruzi it was -1.19%; in [5] it was -0.696%. Besides, the Percent Effect in [6] is 4.84%; in the test filed under Homo sapiens it was 0.717%; in test [7], 3.23%; in [8] it was 3.9%; in [9], -10.8%.

For `CCC(C)N(C)S(=O)(=O)c1ccc(CCNC(C)=O)s1` (stereo unspecified), the Percent Effect in test [1] was -1.87%; in [2], -4.17%; in [3], -4.26%; in test [4] it was -5.04%; in the test on Trypanosoma cruzi, -2.62%; in test [5], 0.442%. The Percent Effect was 8.77% in [6]; 10.4% in the test listed under Homo sapiens; -3.16% in test [7]; -5.13% in test [8]; 5.31% in test [9].

For `CCNC(=O)N1CCN(Cc2nc3ccccc3[nH]2)[C@@H]2CS(=O)(=O)C[C@@H]21`, the Percent Effect in test [1] was -3.35%; in test [2], 5.41%; in [3], -2.19%; in test [4], -3.56%; with Trypanosoma cruzi, -4.2%; in [5], 2.23%. The Percent Effect in test [6] was 15.2%; in the test filed under Homo sapiens it was 1.54%; in test [7], 4.3%; in test [8], 11.1%; in [9] it was -3.76%.

Regarding `O=C(O)c1cc(S(=O)(=O)Nc2cc(F)ccc2F)cc2c1OCCO2`, the Percent Effect in test [1] is -3.9%; in test [2], -2.63%; in test [3], 4.03%; in [4], 6.95%; in the test with Trypanosoma cruzi, -6.44%; in [5], 3.6%. Also, the Percent Effect in test [6] is 4.65%; in the test filed under Homo sapiens it was 3.03%; in [7], 0.493%; in test [8], 1.24%; in test [9], -3.53%.

In the case of `Cc1cc(CN(C)C(=O)C2CCCN(C(=O)c3cccs3)C2)no1` (stereo unspecified), the Percent Effect in [1] is -3.6%; in test [2] it was 10.4%; in test [3], 1.53%; in test [4] it was 10.4%; in the test with Trypanosoma cruzi, 3.64%; in [5], -9.65%. For the same compound, the Percent Effect in test [6] was 15.5%; in the test listed under Homo sapiens, -5.21%; in [7], 5.38%; in [8] it was 16.1%; in test [9] it was -2.24%.

With `CCCN(CCO)C(=O)C1CCC(=O)N(CCc2ccc(Cl)cc2)C1` (stereo unspecified), the Percent Effect in test [1] is 0.568%; in [2], 6.94%; in test [3], 1.97%; in test [4], -2.89%; in the test on Trypanosoma cruzi, 2.23%; in test [5], 3.53%. Also, the Percent Effect in [6] was 8.77%; in the test filed under Homo sapiens, -9.44%; in test [7] it was 4.21%; in [8], 7.69%; in [9], -5.01%.
